For 8 molecules, outcome, Potency and activation results are on record in PubChem BioAssay (Tox21).

Several values for one entry are separate records, joined by “and”; a condition that tells them apart may be missing. Equal entries are not always repeated. Unmarked numbers belong to inactive results. Records with an inconclusive call do not appear. Activity calls are given as the source filed them. Unless noted, calls come from the whole dose curve; as a rule, active = well fitted curve in the direction sought with a large enough effect in the repeat runs; inconclusive = weak or mixed curves; inactive = no such curve, though single readings can be large; an effect the other way counts as inactive or inconclusive.

Assay [1] in a line: qHTS assay for small molecule agonists of the p53 signaling pathway (AID 651631; calls by dose curve; note: nearly all actives have a fitted effect of over 15% in size). Put shortly:
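p53RE-bla HCT-116 cells; compounds 16 h, 37 °C; LiveBLAzer B/G FRET substrate 2 h RT; fluorescence intensity read-out, qHTS format.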

A short description of assay [2]: qHTS assay for small molecules that induce genotoxicity in human embryonic kidney cells expressing luciferase-tagged ATAD5 (AID 651632). Note: nearly all actives have a fitted effect of over 15% in size. The procedure, abridged:
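Luminescent reporter readout, HEK293T ATAD5-luc line: 16 hr drug exposure (37C, 5% CO2) followed by Amplite, 30 min RT.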

Assay [3] in a line: qHTS assay for small molecule agonists of the p53 signaling pathway - cell viability (AID 651633; calls by dose curve;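 note: p53RE-bla HCT reporter cells with a stable beta-lactamase p53 reporter; series mostly up to about 83 µM; nearly all actives have a fitted effect of over 30% in size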). The procedure, abridged: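 p53RE-bla cells, seeded at 4,000 per well and rested 5 h at 37 C/5% CO2, received compounds in DMSO for 16 h at 37 C. CellTiter-Glo was then added, and luminescence was read after 30 min at room temperature to gauge cytotoxicity.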
In general terms: Quantitative high-throughput screening tests each substance at several concentrations.

The nature of assay [4]: qHTS assay for small molecules that induce genotoxicity in human embryonic kidney cells expressing luciferase-tagged ATAD5 - cell viability (AID 651634; calls by dose curve; note: nearly all actives have a fitted effect of over 25% in size). Put shortly:
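Viability read: CellTiter-Fluor fluorescence, 30 min at 37C. Cells: HEK293T, luciferase-tagged ATAD5. Exposure: 15.5 hr, 37C, 5% CO2, compound or DMSO vehicle.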

Assay [5] in a line: qHTS assay for small molecule disruptors of the mitochondrial membrane potential - cell viability (AID 720634; calls by dose curve;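 note: human HepG2 liver cancer cells; series mostly up to about 83 µM; nearly all actives have a fitted effect of over 20% in size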). Put shortly: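 HepG2, 1 hr compound, 37 C. ATP luminescence via CellTiter-Glo, 30 min RT, same well as m-MPI.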
A short description of assay [6]: qHTS assay for small molecule disruptors of the mitochondrial membrane potential (AID 720635). Note: potency is the fitted concentration of half-maximal effect. The procedure, abridged: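 HepG2 cells (2,000/well) attached overnight at 37C, then took compound for 1 hr at 37C, 5% CO2. Mito-MPS dye was added for 30 min; fluorescence was read at 490/535 nm (monomers) and 540/590 nm (aggregates).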
Assay [7] is described as follows: qHTS assay to test for compound auto fluorescence at 590 nm (red) in HepG2 cells (AID 720674). Put shortly: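 Rose Bengal sodium served as the red fluorophore standard. HepG2 monolayers (overnight attachment, MEM with 10% FBS) were exposed to test compounds for 1 hr at 37 C and read at Ex 540/Em 590 nm.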
Assay [8] is described as follows: qHTS assay to test for compound auto fluorescence at 460 nm (blue) in HEK293 cells (AID 720678). Put shortly:
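After cell attachment (4-5 hr, 37C), compounds were pinned onto HEK293 monolayers in 10% dialyzed FBS medium. The blue channel (405/460 nm) was read following overnight culture. Equivalency was calculated against triamterene.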

The nature of assay [9]: qHTS assay to test for compound auto fluorescence at 590 nm (red) in HEK293 cells (AID 720679). The procedure, abridged:
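Plates of HEK293 cells (10% dialyzed FBS) are treated with 23 nL compound or DMSO vehicle after a 4-5 hr attachment period, incubated overnight at 37C, and read for red fluorescence at 540/590nm.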

Assay [10] is described as follows: qHTS assay to test for compound auto fluorescence at 460 nm (blue) in HEK293 cell free culture (AID 720681). Put shortly:
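Test compounds were pinned into cell-free culture medium (DMEM with 10% FBS) and fluorescence was read directly at Ex/Em 405/460 nm. Signals were expressed as fluorescence equivalents of triamterene, with DMSO vehicle as control.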

Assay [11] in a line: qHTS assay to test for compound auto fluorescence at 535 nm (green) in HEK293 cell free culture (AID 720682). The procedure, abridged: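 Cell-free medium (DMEM, 10% FBS) receives compound or DMSO by pintool. Plate read directly at Ex 485/Em 535 nm. Signal converted to fluorescein equivalency.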
Assay [12] can be described thus: qHTS assay to test for compound auto fluorescence at 590 nm (red) in HEK293 cell free culture (AID 720683). The procedure, abridged:
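Tox21 10K library compounds were pinned into cell-free DMEM with 10% FBS and fluorescence was read at excitation 540 nm. Activity is expressed as Rose Bengal sodium equivalency.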

Assay [13] is described as follows: qHTS assay to test for compound auto fluorescence at 590 nm (red) in HepG2 cell free culture (AID 720684). The procedure, abridged: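 Red fluorescence (540 nm excitation, 590 nm emission) was measured after compound transfer into cell-free MEM supplemented with 10% FBS. Values are equivalencies against Rose Bengal sodium.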
A short description of assay [14]: qHTS assay to test for compound auto fluorescence at 460 nm (blue) in HepG2 cell free culture (AID 720685). Put shortly:
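Compound (23 nL) or DMSO pinned into cell-free MEM with 10% FBS; blue fluorescence read at 405/460 nm excitation/emission, expressed as auto-fluorescence equivalency to triamterene.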

Assay [15] can be described thus: qHTS assay to test for compound auto fluorescence at 535 nm (green) in HepG2 cell free culture (AID 720686).
The nature of assay [16]: qHTS assay to test for compound auto fluorescence at 460 nm (blue) in HepG2 cells (AID 720687). Put shortly: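 Cells (2,000/well in MEM with 10% FBS) attached overnight at 37 C, then were exposed to compound or DMSO for 1 hr at 37 C, 5% CO2. Fluorescence read at Ex/Em 405/460 nm, expressed as triamterene-equivalent signal.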
The target of assay [17] is Glucocorticoid receptor (Homo sapiens) (UniProt P04150). Briefly: qHTS assay to identify small molecule agonists of the glucocorticoid receptor (GR) signaling pathway (AID 720691; active = well fitted activation curve with a large enough effect in the signal ratio in the repeat runs, not every such curve was filed as active; the % refers to the signal ratio). The procedure, abridged: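 qHTS in GR-bla HeLa cells: 4 h settling at 37 C/5% CO2, 18 h compound incubation at 37 C, 2 h LiveBLAzer B/G FRET substrate at room temperature, fluorescence intensity measured.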

Assay [18] shares this target. The assay is described as follows: qHTS assay to identify small molecule antagonists of the glucocorticoid receptor (GR) signaling pathway (AID 720692; active = well fitted inhibition curve with a large enough effect in the signal ratio in the repeat runs, not every such curve was filed as active; the % refers to the signal ratio). The procedure, abridged:
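Inhibition of glucocorticoid signalling is measured in HeLa cells with a GRE-controlled beta-lactamase reporter; cells are co-treated with compound and 5 nM dexamethasone (final) for 18 h before FRET substrate readout.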

Assay [19] is described as follows: qHTS assay to test for compound auto fluorescence at 535 nm (green) in HEK293 cells (AID 720680).
Assay [20] can be described thus: qHTS assay to test for compound auto fluorescence at 535 nm (green) in HepG2 cells (AID 720675).
% is set by controls: 0 for no effect and ±100 for the full control effect.

Chain of Glucocorticoid receptor (Homo sapiens) (P04150 whole entry, looked up): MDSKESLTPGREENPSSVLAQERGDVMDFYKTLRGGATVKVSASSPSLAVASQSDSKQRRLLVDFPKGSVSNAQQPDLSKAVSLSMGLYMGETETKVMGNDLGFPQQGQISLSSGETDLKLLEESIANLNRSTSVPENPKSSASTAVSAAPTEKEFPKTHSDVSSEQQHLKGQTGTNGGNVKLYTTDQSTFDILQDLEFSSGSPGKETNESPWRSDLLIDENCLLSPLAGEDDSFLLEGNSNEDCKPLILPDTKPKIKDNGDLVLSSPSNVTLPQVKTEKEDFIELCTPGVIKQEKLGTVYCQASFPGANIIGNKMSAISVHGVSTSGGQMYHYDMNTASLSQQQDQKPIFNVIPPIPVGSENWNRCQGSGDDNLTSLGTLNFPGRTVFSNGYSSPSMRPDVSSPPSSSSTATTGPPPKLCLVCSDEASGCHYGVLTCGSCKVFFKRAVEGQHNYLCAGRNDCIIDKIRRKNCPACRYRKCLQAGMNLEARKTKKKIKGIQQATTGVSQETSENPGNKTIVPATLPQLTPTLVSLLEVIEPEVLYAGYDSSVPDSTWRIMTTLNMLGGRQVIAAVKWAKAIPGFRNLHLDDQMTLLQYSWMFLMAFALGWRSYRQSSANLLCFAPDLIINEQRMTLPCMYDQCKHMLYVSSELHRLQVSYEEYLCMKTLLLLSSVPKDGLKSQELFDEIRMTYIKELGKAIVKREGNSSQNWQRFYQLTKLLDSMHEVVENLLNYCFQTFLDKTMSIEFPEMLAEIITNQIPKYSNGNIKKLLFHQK

`c1cc2c3c(cccc3c1)CC2`: the molecule was classed as inactive in assay [1], in [2], in [3], in assay [4], in assay [7] and in assay [8]. Besides, the result in assay [9], in assay [10], in [11], in assay [12], in assay [13] and in assay [14] was inactive. For the same molecule, the outcome in [15], in assay [16] and in [17] was inactive. In addition, the Potency result in assay [5], in [6] and in [18] was “inactive” in each case.
For `CC(C)(C)OOC(C)(C)C`, the result in assay [1], in assay [2], in assay [3], in assay [4], in assay [7] and in assay [8] was inactive. In addition, the molecule was called inactive in [9], in assay [19], in assay [10], in [11], in [12] and in [14]. Also, the molecule was called inactive in [15], in [16] and in assay [17]. Further, the Potency entry in assay [5], in [6] and in [18] was “inactive” in each case.
As for `CCNc1nc(NC(C)(C)C)nc(SC)n1`, the outcome in [1], in assay [2], in assay [3], in assay [4], in assay [7] and in [8] was inactive. The molecule was called inactive in [9], in assay [10], in assay [11], in assay [12], in [13] and in assay [14]. Besides, the call in assay [15], in assay [16] and in assay [17] was inactive. For the same molecule, the Potency result in assay [5] and in assay [18] was “inactive” throughout. Moreover, the Potency in assay [6] was 27.3 µM (active).
Regarding `O=[N+]([O-])c1ccc(Oc2ccc(Cl)cc2Cl)cc1`, the molecule was called inactive in assay [1], in [2], in assay [3], in assay [4], in assay [7] and in assay [20]. In addition, the outcome in assay [8], in [9], in assay [19], in assay [10], in [11] and in [12] was inactive. The result in [14], in assay [15], in [16] and in [17] was inactive. The Potency entry in assay [5] and in assay [18] was “inactive” in each case. Besides, the Potency in [6] is 54.8 µM (active) and 30.6 µM (active).
On to `C=C(C)CCl`, for which, in assay [1], the activation is -2.09% [at 8.3 µM]. The result in assay [2], in assay [3], in assay [4], in [7], in assay [8] and in assay [9] was inactive. Moreover, the outcome in assay [19], in [10], in [11], in assay [12], in assay [14] and in [15] was inactive. Also, the molecule was classed as inactive in assay [16] and in assay [17]. Besides, the Potency result in assay [5], in assay [6] and in [18] was “inactive” each time.
Regarding `CC(C)OC(=O)Nc1ccccc1`, the molecule was called inactive in assay [1], in assay [2], in [3], in [4], in assay [7] and in assay [20]. Moreover, the result in [8], in assay [9], in [19], in assay [10], in assay [11] and in assay [12] was inactive. The result in assay [13], in assay [14], in [15] and in assay [16] was inactive. Moreover, the Potency entry in [5] and in assay [6] was “inactive” in each case.
In the case of `CCC[CH2][Sn]([Cl])([Cl])[Cl]`, the molecule was called inactive in assay [1], in [2], in [3], in assay [4], in assay [7] and in [8]. For the same molecule, the molecule was classed as inactive in assay [9], in [19], in [10], in assay [11], in assay [12] and in assay [14]. Further, the result in assay [15], in assay [16] and in assay [17] was inactive. In addition, the Potency entry in assay [5] and in [6] was “inactive” each time.
On to `ClCc1cccnc1`, for which the molecule was classed as inactive in assay [1], in [2], in [3], in assay [4], in assay [7] and in assay [8]. Moreover, the outcome in [9], in [19], in assay [10], in assay [11], in [12] and in assay [13] was inactive. For the same molecule, the molecule was classed as inactive in assay [14], in [15], in assay [16] and in assay [17]. For the same molecule, the Potency entry in [5], in [6] and in assay [18] was “inactive” each time.
